Each structure is given as a SMILES string. Out of some 320,000 compounds screened, about 2,100 (0.66%) were called active. About 53% were inconclusive and are not listed. The call rests on the fitted dose curve; in most records, active means well fitted inhibition curve with a large enough effect in the signal ratio, with a control signal flat (not every such curve was filed as active); inconclusive means small, poorly fitted or top-dose-only effect, or effect the other way, or a change in a side signal; inactive means flat fitted curve, though single readings scatter; the % refers to the signal ratio. This excerpt belongs to a sample that is enriched for actives.
Potency means the concentration at half of the fitted maximal effect.

The assay can be described thus: qHTS Assay for Lipid Storage Modulators in Drosophila S3 Cells.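 On cell number change: cells counted by Cell Tracker Red CMTPX staining in the red channel.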 On lipid storage change, negative = inhibition: on the % scale 0 is the no-effect control and ±100 the full control effect. As to conditions: BODIPY lipid droplet fluorescence, 18-24 h, cells fed with added oleic acid; cell number change: measured here: cell count max response; series mostly up to 46.1 µM; lipid storage change, negative = inhibition: at the top concentration. The gist of the method:
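Laser-scanning cytometry quantifies lipid droplet accumulation (500–530 nm total intensity; droplet/cell object ratio) in oleic acid-fed (400 uM added) Drosophila S3 cells treated with a concentration series. 20 uM Triacsin C defined 100% inhibition.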
On the technique in general: In qHTS, concentration-response curves come from the screen itself.
With `Cc1cccc(NC(=O)C2CCCN2C(=O)Oc2ccccc2)c1` (centres undefined), the “lipid storage change, negative = inhibition” value was -0.0768% (inactive) and the cell number change is -1.72%.
The corresponding values for `CCCCNC(=S)NNC(=O)c1cccnc1` are 5.02% (inactive) and 0.804%.
For `Cc1ccc(S(=O)(=O)C(CCC(=O)N2CCOCC2)S(=O)(=O)c2ccc(C)cc2)cc1`, in that order: 11.4% (inactive) and -12.5%.
As to `CCOCCOc1cccc(C(=O)NC(C)c2ccc3ccccc3c2)c1` (centres undefined), the Potency was 13 µM (active) and the cell number change amounted to -6.8%.
As to `Cc1c(NC(=O)CSCc2c(F)cccc2Cl)c(=O)n(-c2ccccc2)n1C`, the “lipid storage change, negative = inhibition” value is 5.12% (inactive) and the cell number change is 19%.
The corresponding values for `CCCCNC(=O)C1CCCN1C(=O)NC1CCCCC1` (centres undefined) are -1.43% (inactive) and 9.73%.
For the molecule `CC(=O)N1CC(C)Sc2ccc(S(=O)(=O)NCc3ccc(Cl)cc3)cc21` (centres undefined), the call was inactive and the cell number change came out at 17.6%.
Regarding `O=C(CN1C(=O)CCS(=O)(=O)c2ccccc21)Nc1ccc2c(c1)OCCO2`, the “lipid storage change, negative = inhibition” value was 4.62% (inactive) and the cell number change came out at -1.7%.
On to `Cc1ccc(O)c(NC(=O)CN(C)S(=O)(=O)c2ccc(Cl)cc2)c1`, for which the call was inactive and the cell number change is 2.51%.
`O=C(NNC(=O)[C@H]1CC=CC[C@H]1C(=O)O)c1ccc(Cl)cc1Cl`: the “lipid storage change, negative = inhibition” value was 2.16% (inactive) and the cell number change was 10.3%.
For `Fc1ccc(NC(=S)N2CCCc3ccccc32)cc1`, in that order: 7.56% (inactive) and -5.16%.
As to `COc1cccc(NC(=O)COc2ccc(C(=O)N3CCN(C)CC3)cc2)c1`, the molecule was called inactive and the cell number change worked out at 10.4%.
For the molecule `CN(C(=O)CSc1nnc(-c2ccc(C(C)(C)C)cc2)n1C)C1CCS(=O)(=O)C1` (centres undefined), the Potency is 10.3 µM (active) and the cell number change is 3.86%.
`CC(=O)c1ccc(NC(=O)Cn2cnc(S(=O)(=O)N3CCOCC3)c2)cc1`: the outcome was inactive and the cell number change was -2.31%.
`Cc1cccc(-n2ncc3c2CCCC3NC(=O)CCN2CCCCO2)c1C` (centres undefined): the “lipid storage change, negative = inhibition” value is -15.7% (inactive) and the cell number change is -4.74%.
For `CC1CC1C(=O)Nc1nc(-c2ccccn2)cs1` (centres undefined), the result was inactive.
`Cc1cccc(N2CC(C(=O)Nc3ccccc3N3CCCC3)CC2=O)c1C` (centres undefined): the molecule was called inactive.
For `CCc1nc2oc3ccccc3c(=O)c2c(=O)n1CCOC`, the cell number change came out at 14.4% and the lipid storage change, negative = inhibition was -1.96% [at 9.22 µM] (inactive).
For the molecule `CCN(C(=O)c1cc2c(=O)n3cccc(C)c3nc2n1CCCOC)C1CCCCC1`, the Potency is 23.1 µM (active) and the cell number change was determined as 8.25%.
For the molecule `O=C(CNC(=O)c1ccncc1)N/N=C/c1cc(Br)ccc1O`, the “lipid storage change, negative = inhibition” value was -6.45% (inactive) and the cell number change turned out to be -8.8%.
In the case of `CCCCN(CC)C(=O)c1oc2ccc(S(=O)(=O)N3CCCC3)cc2c1C`, the Potency was 11.6 µM (active) and the cell number change worked out at -20.1%.
Take `CC(=O)Nc1ccc(NC(=O)C(C)OC(=O)CCc2nc3ccccc3s2)cc1` (centres undefined): the “lipid storage change, negative = inhibition” value is -3.56% (inactive) and the cell number change is 4.88%.
For `CC(CNC(=O)c1cc(Cl)ccc1[N+](=O)[O-])NC(=O)c1cc(Cl)ccc1[N+](=O)[O-]` (centres undefined), in that order: -13.7% (inactive) and -7.89%.
As for `CCc1ccc(NC(=S)N2CCC(NC(=O)c3ccccc3OC)CC2)cc1`, the “lipid storage change, negative = inhibition” value is -7.78% (inactive) and the cell number change was 12.5%.
Consider `Cc1ccc(-c2nnc(Sc3nc4ccccc4o3)c3ccccc23)cc1`, for which the molecule was classed as inactive and the cell number change was -15.3%.
Regarding `CCCc1cc(=O)oc2cc(OCC(=O)NCCc3c[nH]c4ccc(OC)cc34)ccc12`, the Potency was 8.2 µM (active) and the cell number change was -12%.
Regarding `O=C(CNS(=O)(=O)c1ccc(Br)s1)NC1CCCc2ccccc21` (centres undefined), the “lipid storage change, negative = inhibition” value is 19% (inactive) and the cell number change was found to be -8.37%.
In the case of `CC(=O)NS(=O)(=O)c1ccc(NC(=O)c2cc3c(=O)n4ccccc4nc3s2)cc1`, the outcome was inactive and the cell number change was 21.8%.
`CCOc1ccc(/C=N/NC(=O)c2cc3ccccc3cc2OC)cc1`: the call was inactive.
As to `COc1cccc(NS(=O)(=O)c2ccc(-n3cccn3)cc2)c1`, the Potency is 0.0517 µM (active) and the cell number change was -7.08%.
For the molecule `CC(C)CC(=O)Nc1ccc(C(=O)CN2CCC(C)CC2)cc1`, the “lipid storage change, negative = inhibition” value is 6.1% (inactive) and the cell number change was 11.5%.
For `CCCC(=O)Oc1c(S(=O)(=O)c2ccc(C)cc2)c(C)nn1C(C)(C)C`, in that order: -0.57% (inactive) and 23.9%.
The corresponding values for `O=Cc1ccccc1OS(=O)(=O)c1ccccc1` are -12.7% (inactive) and -9.79%.
The corresponding values for `CNC(=O)Nc1cccc(C(F)(F)F)c1` are 10.6% (inactive) and 3.39%.
Regarding `CC(C)OC(=O)CSc1nc2c(cc1C#N)CCCCC2`, the “lipid storage change, negative = inhibition” value was -3.11% (inactive).
As for `CC(C)CN1CCN(Cc2cnc(N3CCOCC3)s2)CC1CCO` (centres undefined), the call was inactive and the cell number change is 24.7%.
Regarding `CC(C)(C)c1cc(C(=S)N2CCN(CCO)CC2)cc(C(C)(C)C)c1O`, the result was inactive.
As to `Cc1cc(Oc2ccccc2)nc(NCc2ccccc2)n1`, the “lipid storage change, negative = inhibition” value is -16.9% (inactive) and the cell number change was -8.62%.
The corresponding values for `O=C(CSc1cn(Cc2cccc(F)c2)c2ccccc12)NCc1ccc(F)cc1` are 17% (inactive) and 3.63%.
The corresponding values for `O=C(Cn1nnc(-c2ccc(OCc3ccccc3F)cc2)n1)N1CCOCC1` are -1.79% (inactive) and -16.4%.
With `COC(=O)c1ccc2c(=O)n(CCCCCC(=O)NC(C)C)c(=O)[nH]c2c1`, the “lipid storage change, negative = inhibition” value was 20.1% (inactive).
For `COc1ccc(OC)c(/C=C/C(=O)NCCc2nc3ccccc3[nH]2)c1`, the “lipid storage change, negative = inhibition” value was -16.4% (inactive) and the cell number change is -6.41%.
The corresponding values for `O=C1c2ccccc2C(=O)C1c1ccccn1` are 1.08% (inactive) and 7%.
On to `Cc1cccc2nc(CSc3nc4ccccc4[nH]3)cn12`, for which the “lipid storage change, negative = inhibition” value was -6.23% (inactive).
On to `CSc1ccccc1NC(=O)C1=CC(c2cccs2)=NS(=O)(=O)N1C`, for which the Potency is 4.11 µM (active) and the cell number change worked out at -26.8%.
The corresponding values for `O=C(CCN1CCCCCC1)Nc1cccc(F)c1` are 25.9 µM (active) and -13.4%.
Turning to `Cc1onc(-c2ccccc2Cl)c1C(=O)N1CCCCCC1`, the Potency was 25.9 µM (active) and the cell number change is 0.806%.
Take `COCCN1C(=O)N[C@@H](c2ccco2)C(C(C)=O)=C1C`: the “lipid storage change, negative = inhibition” value is -6.07% (inactive) and the cell number change is 3.8%.

For the origin of these results see PubChem BioAssay AID2685 (National Center for Advancing Translational Sciences (NCATS), 2010).
